High-throughput results deposited in PubChem BioAssay by National Center for Advancing Translational Sciences (NCATS).
Sm TGR inh: qHTS Assay for the Inhibitors of Schistosoma Mansoni Peroxiredoxins; Schistosoma mansoni thioredoxin glutathione reductase (TGR), Q962Y6; purified TGR, DTNB reduction, TNB absorbance 405 nm; Potency, µM (top dose mostly 114 µM), for inactives: top-dose activity change, negative = inhibition, actives largely listed as inhibitors; 360,000 compounds, 3% hits; AID 485364, 2010; also: nearly all actives have a fitted effect of over 60% in size
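TGR 20 nM + NADPH 100 uM (dispensed conc.), cpd preinc 15 min RT; start with NADPH (500 uM addition) then DTNB (15 mM addition). Kinetic TNB absorbance, 405 nm filter. Four-parameter Hill fit across titration.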
AmpC inh detg: qHTS Inhibitors of AmpC Beta-Lactamase (assay with detergent); P00811; AmpC hydrolysis of nitrocefin, absorbance 480 nm, 0.01% Triton; Potency, µM (top dose mostly 114 µM), without a hit: at the highest dose activity change, negative = inhibition, usual class: inhibitors; 370,000 compounds, 0.041% hits; AID 485294, 2010;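 also: 0% = no-compound wells and -100% = no-enzyme wells; nearly all actives have a fitted effect of over 25% in size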
Target sequence (P00811 whole entry, looked up): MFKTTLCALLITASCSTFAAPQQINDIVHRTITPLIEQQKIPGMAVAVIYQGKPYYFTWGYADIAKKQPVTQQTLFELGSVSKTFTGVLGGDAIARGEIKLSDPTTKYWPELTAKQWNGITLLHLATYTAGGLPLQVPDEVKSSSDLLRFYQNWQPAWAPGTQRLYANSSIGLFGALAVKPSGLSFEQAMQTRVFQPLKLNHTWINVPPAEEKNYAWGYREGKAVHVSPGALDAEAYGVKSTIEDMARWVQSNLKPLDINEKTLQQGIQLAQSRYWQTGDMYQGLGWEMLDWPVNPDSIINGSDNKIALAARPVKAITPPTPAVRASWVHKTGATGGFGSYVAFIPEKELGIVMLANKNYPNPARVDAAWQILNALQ
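AmpC (5.3 nM in the dispensed reagent) in 20 mM phosphate pH 7.0 with 0.01% (detergent screen) or 0.0001% Triton X-100 was preincubated with compounds for 15 min at room temperature. Nitrocefin was then added from an 800 uM solution, and hydrolysis was followed at 480 nm.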
AmpC inh no detg: qHTS Inhibitors of AmpC Beta-Lactamase (assay without detergent) | P00811 | AmpC nitrocefin hydrolysis, absorbance 480 nm, 0.0001% Triton | Potency, µM (highest dose often 57.1 µM), for inactives: at the top dose activity change, negative = inhibition, actives largely listed as inhibitors | 330,000 compounds, 0.52% hits | AID 485341, 2010;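 also: plate controls were no compound for no effect and no enzyme for full effect; nearly all actives have a fitted effect of over 20% in size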
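AmpC (5.3 nM in the dispensed reagent) in 20 mM phosphate pH 7.0 with 0.01% (detergent screen) or 0.0001% Triton X-100 was preincubated with compounds for 15 min at room temperature. Nitrocefin was then added from an 800 uM solution, and hydrolysis was followed at 480 nm.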
* hit, by the source's call; ? = inconclusive; nt = not tested or not shown; [ ] = another dose, or the depositor's remark. Sampled rows, rich in hits. Any-hit rate of the full collection: about 3.3%. Calls follow the shape of the dose curve; as a rule, active = well fitted curve in the direction sought with a large enough effect; inconclusive = small, poorly fitted or top-dose-only effect, or another doubt; inactive = no such curve, though single readings can be large; an effect the other way counts as inactive or inconclusive. Unless noted, % is scaled to controls: 0 for no effect and ±100 for the full control effect; potency is read from the fitted curve at half-maximal effect.

SMILES	Sm TGR inh	AmpC inh detg	AmpC inh no detg
Cc1ccc2nc(-c3ccc(Br)o3)oc(=O)c2c1	0%	0%	-21%
Cc1ccc(CNC(=O)CN2C(=O)COc3ccc(S(=O)(=O)N4CCCCC4)cc32)o1	25µM*	-5%	-19%
COC(=O)c1ccc(NC2CC(=O)N(c3ccccc3C)C2=O)cc1 (stereo not given)	32µM*	?	-13%
CC1CN(S(=O)(=O)c2cccc(C(=O)N3CCC(C(N)=O)CC3)c2)CC(C)O1 (stereo not given)	nt	nt	-10%
COc1ccc(N2C(=O)CC(Nc3ccc(C)cc3)C2=O)cc1 (stereo not given)	-5%	?	15%
Cc1ccc(CNC(=O)CCS(=O)(=O)c2cc(Br)cc3c2N(C(=O)C2CC2)CC3)cc1	-4%	10%	nt
O=c1c(C(c2ccc(O)cc2)c2c(O)nc3n(c2=O)CCS3)c(O)nc2n1CCS2	10µM*	-3%	-8%
Cc1noc(NS(=O)(=O)c2ccc(NC(=O)c3cc(F)c(F)c(F)c3F)cc2)c1C	-13%	0%	-12%
COc1ccccc1CNC(=O)CS(=O)Cc1nc(-c2ccccc2C)oc1C (stereo not given)	?	?	63%
CC1=C(C(=O)N2CCOCC2)C(c2ccsc2)C2=C(CCCC2=O)N1 (stereo not given)	45µM*	2%	-14%
CN1C(=O)C(=Cc2ccc(Sc3ccccc3)o2)C(=O)N(C)C1=O	?	1%	-25%
O=C(Nc1ccc2[nH]c3c(c2c1)CCCC3)c1ccco1	45µM*	0%	-3%
CCN1CCN(C(c2ccc(Cl)cc2)c2c(O)cc(C)n(CCOC)c2=O)CC1 (stereo not given)	4.5µM*	11%	nt
COc1ccc(CCN2C(=NC(C)=O)SC3CS(=O)(=O)CC32)cc1OC (stereo not given)	4%	0%	-18%
COCCCn1c(-c2ccc(OC)cc2)nc2c1c(=O)[nH]c(=O)n2Cc1ccccc1	-5%	8%	-10%
CCSc1nc(-c2ccco2)ccc1C#N	11µM*	1%	-45%
CC(=O)N1CCn2c3c(c(=O)c4cc(C)ccc42)CCC31 (stereo not given)	20µM*	3%	25%
Cc1ccc([N+](=O)[O-])cc1NC(=O)CSc1n[nH]c(-c2cccnc2)n1	0%	6%	-13%
CCOC(=O)CC1(C)OCC(C[N+]2(C)CCCCC2)O1 (stereo not given)	-10%	1%	-10%
CCOC(=O)COc1ccc(S(=O)(=O)NCc2ccco2)cc1	50µM*	-3%	-13%
CCN(CC)c1ccc(NC(=O)COc2ccc(C#N)cc2)cc1S(=O)(=O)Nc1ccc(OC)cc1	-6%	-1%	5µM*
Oc1ccc(CN2CCN(c3ccccc3)CC2)c2cccnc12	1.4µM*	?	-19%
C=CCNc1oc(-c2ccco2)nc1S(=O)(=O)c1ccccc1	13µM*	0%	-10%
CCOc1ccc(-c2nnc(SCC(=O)NC3CC3)o2)cc1	0%	-2%	-25%
COC(C(=O)N/N=C(\C)c1ccc(C(C)(C)C)cc1)c1ccccc1 (stereo not given)	-18%	?	37%
SMILES	Sm TGR inh	AmpC inh detg	AmpC inh no detg
Cc1cc(C)n2cc(CSCc3ccco3)nc2n1	40µM*	1%	0%
O=C1C(=O)c2cccc3cccc1c23	-1%	-1%	0%
COc1cc2c(cc1OC)C(Cc1ccc(O)cc1)NCC2 (stereo not given)	-5%	?	-30%
NS(=O)(=O)c1ccc(CCNC(=O)COC(=O)/C=C/c2ccccc2Cl)cc1	-2%	-1%	-10%
CC(C(=O)Nc1ccc(C(=O)O)cc1)N1C(=O)c2ccccc2C1=O (stereo not given)	15%	?	-15%
O=C(O)Cc1ccc(N=Nc2c(O)c(C(=O)O)cc3ccccc23)cc1	-32%	-15%	-39%
COc1ccc(-n2nnnc2C2CCN(S(=O)(=O)c3cc(Cl)ccc3OC)CC2)cc1	5%	15%	nt
COc1ccccc1/C=C1\CCCC2=C1Nc1nnnn1C2c1ccccc1OC (stereo not given)	4µM*	-8%	-57%
COc1ccc(NC(=O)Cn2c(=O)n(CCCC(=O)NCCc3ccc(C)cc3)c(=O)c3ccccc32)cc1Cl	-8%	18%	nt
CCc1nn(CC(=O)Nc2cccc(C(C)=O)c2)c(=O)c2cc3sccc3n12	-9%	24%	nt
COc1ccc(CC(=O)Nc2ccc3c(c2)OCO3)cc1S(=O)(=O)N1CCOCC1	6%	-13%	-1%
O=C(Cn1ncc(Cl)c(Cl)c1=O)N1CCN(S(=O)(=O)c2ccc3ccccc3c2)CC1	22µM*	-9%	9%
CCCSC1=C(C#N)C(c2ccc(OC)cc2)C2=C(CC(C)(C)CC2=O)N1 (stereo not given)	-34%	-10%	-35%
CCCOc1ccc(N2C(=O)CC(NCC#N)C2=O)cc1 (stereo not given)	1%	-13%	-5%
CC(C(=O)NC1CCCCC1)N1CCN(S(=O)(=O)c2cccs2)CC1 (stereo not given)	6%	10%	57%
CCSC1=C(C#N)C(c2cccs2)C(C(=O)OC)=C(C)N1 (stereo not given)	-4%[11.4 µM]	-15%	-17%
CC(=O)N1CCc2cc(S(=O)(=O)CCC(=O)Nc3ccc(Cl)cc3F)ccc21	-25%	-9%	-21%
COc1ccc(-c2c(C)n([O-])c3c([n+]2=O)CCCC3)c(OC)c1	8%	0%	-9%
CCN(CC)CCNS(=O)(=O)c1ccc(C(=O)NN)cc1	-2%	-6%	-26%
COc1cccc2cc(C(=O)C3=C(O)C(=O)N(CCN4CCOCC4)C3c3cccc(Cl)c3)oc12 (stereo not given)	-12%	2%	-21%
CC1=CC(=C2C(=O)c3ccccc3C2=O)C=C(C)N1Cc1ccco1	40µM*	0%	71%
COc1ccc(N2CCN(c3oc(/C=C/c4cccc(OC)c4)nc3C#N)CC2)cc1	0%	26%	nt
CC(/C=C1\SC(=S)N(NS(=O)(=O)c2ccc(C)cc2)C1=O)=C\c1ccccc1	-19%	5%	-35%
